Data from the supplement of paper PMC11732987, “Enantioselective OTUD7B fragment discovery through chemoproteomics screening and high-throughput optimisation” (Communications Chemistry, 2025).

Legend:
Assay in all cases: log2 ratio of Biotin-Ahx-Ub-VS probe labelling (fragment/DMSO); higher = less target engagement (more negative = stronger competition), active = hit call of the paper (q ≤ 0.05, log2 ratio ≤ -1)
Conditions in all cases: compound concentration: 200 uM; treatment time: 3 h
[1] = target: T1, OTUD6B (UniProt Q8N6M0)
T1 sequence (whole entry): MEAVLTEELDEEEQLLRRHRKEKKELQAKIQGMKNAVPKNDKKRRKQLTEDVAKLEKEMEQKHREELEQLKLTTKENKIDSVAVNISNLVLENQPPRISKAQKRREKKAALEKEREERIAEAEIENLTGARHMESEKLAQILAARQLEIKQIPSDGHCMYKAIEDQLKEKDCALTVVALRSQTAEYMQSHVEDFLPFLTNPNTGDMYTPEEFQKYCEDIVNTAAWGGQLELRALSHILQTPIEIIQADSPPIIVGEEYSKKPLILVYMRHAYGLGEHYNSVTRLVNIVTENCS
Summary of the method: (§1)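 Lysate from HEK293T cells, 495 µg per sample in Tris/CHAPS/IGEPAL buffer with protease inhibitors, was treated for 3 h in triplicate with fragment at 200 µM or vehicle. Biotin-Ahx-Ub-VS was next added at 0.5 µM final for 1 h. The labelled DUBs were enriched with NeutrAvidin, digested with LysC and trypsin, and run by diaPASEF LC-MS/MS, with values given as average log2 fragment/vehicle ratios by unpaired t-test on global-median-normalised Spectronaut quantities of proteins with ≥2 unique peptides.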

[2] = target: T2, OTUD7B (UniProt Q6GQQ9)
T2 sequence (whole entry): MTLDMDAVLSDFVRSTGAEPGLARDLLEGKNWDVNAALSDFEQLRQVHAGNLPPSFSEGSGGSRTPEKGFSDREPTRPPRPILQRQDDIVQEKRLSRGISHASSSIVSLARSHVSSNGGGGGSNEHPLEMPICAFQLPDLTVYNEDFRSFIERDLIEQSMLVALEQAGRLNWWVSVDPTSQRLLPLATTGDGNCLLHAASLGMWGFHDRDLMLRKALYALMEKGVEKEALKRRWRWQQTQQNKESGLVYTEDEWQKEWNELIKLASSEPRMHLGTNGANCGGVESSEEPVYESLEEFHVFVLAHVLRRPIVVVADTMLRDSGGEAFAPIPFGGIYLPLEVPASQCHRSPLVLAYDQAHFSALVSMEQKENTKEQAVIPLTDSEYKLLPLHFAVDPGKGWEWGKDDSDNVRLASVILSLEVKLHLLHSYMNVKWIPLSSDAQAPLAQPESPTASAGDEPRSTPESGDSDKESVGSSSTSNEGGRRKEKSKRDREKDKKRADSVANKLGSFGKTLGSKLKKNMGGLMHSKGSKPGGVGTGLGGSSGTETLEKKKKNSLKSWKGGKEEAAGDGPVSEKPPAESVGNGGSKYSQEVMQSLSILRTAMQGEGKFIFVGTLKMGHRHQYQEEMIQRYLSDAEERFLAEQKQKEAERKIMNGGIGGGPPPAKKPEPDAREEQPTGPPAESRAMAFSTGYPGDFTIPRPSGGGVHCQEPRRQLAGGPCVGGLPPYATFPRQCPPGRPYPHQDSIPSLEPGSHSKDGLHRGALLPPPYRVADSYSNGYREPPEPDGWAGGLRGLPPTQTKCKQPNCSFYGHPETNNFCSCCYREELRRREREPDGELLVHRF
Summary of the method: as §1

[3] = target: PRPF8 (UniProt Q6P2Q9)
Summary of the method: as §1

[4] = target: T3, PSMD7 (UniProt P51665)
T3 sequence (whole entry): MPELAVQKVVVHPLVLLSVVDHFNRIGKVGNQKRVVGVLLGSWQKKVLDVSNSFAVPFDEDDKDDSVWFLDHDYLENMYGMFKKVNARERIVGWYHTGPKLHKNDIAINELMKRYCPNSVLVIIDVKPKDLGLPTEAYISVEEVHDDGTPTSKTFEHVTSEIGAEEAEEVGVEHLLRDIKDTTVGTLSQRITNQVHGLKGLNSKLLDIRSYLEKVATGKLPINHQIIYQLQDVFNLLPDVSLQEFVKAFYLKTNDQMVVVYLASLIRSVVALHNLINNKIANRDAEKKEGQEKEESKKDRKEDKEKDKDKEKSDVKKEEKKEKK
Summary of the method: as §1

[5] = target: UCHL1 (UniProt P09936)
UCHL1, sequence (P09936 whole entry, looked up): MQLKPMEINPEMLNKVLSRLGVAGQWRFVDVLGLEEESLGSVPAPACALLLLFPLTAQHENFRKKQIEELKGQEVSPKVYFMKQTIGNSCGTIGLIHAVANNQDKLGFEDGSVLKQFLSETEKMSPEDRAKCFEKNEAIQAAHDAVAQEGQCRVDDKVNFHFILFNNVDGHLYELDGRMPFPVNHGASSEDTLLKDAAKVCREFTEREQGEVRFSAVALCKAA
Summary of the method: as §1

[6] = target: T4, UCHL3 (UniProt P15374)
T4 sequence (whole entry): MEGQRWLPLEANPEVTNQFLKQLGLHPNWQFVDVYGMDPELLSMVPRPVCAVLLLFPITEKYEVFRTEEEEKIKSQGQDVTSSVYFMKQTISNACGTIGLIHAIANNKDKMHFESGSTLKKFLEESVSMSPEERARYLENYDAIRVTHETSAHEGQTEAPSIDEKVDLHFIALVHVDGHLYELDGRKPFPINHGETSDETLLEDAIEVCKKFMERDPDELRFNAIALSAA
Summary of the method: as §1

[7] = target: T5, UCHL5 (UniProt Q9Y5K5)
T5 sequence (whole entry): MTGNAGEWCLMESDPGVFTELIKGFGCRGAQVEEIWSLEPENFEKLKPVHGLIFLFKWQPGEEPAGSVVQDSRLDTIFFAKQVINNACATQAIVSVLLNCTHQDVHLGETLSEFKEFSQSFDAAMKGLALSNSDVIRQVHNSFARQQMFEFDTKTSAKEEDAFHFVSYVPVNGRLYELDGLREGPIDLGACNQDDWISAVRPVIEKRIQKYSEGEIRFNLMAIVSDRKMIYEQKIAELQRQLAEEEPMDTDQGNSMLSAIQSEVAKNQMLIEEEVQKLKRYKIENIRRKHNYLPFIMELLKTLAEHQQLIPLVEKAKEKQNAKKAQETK
Summary of the method: as §1

[8] = target: USP10 (UniProt Q14694)
USP10, sequence (Q14694 whole entry): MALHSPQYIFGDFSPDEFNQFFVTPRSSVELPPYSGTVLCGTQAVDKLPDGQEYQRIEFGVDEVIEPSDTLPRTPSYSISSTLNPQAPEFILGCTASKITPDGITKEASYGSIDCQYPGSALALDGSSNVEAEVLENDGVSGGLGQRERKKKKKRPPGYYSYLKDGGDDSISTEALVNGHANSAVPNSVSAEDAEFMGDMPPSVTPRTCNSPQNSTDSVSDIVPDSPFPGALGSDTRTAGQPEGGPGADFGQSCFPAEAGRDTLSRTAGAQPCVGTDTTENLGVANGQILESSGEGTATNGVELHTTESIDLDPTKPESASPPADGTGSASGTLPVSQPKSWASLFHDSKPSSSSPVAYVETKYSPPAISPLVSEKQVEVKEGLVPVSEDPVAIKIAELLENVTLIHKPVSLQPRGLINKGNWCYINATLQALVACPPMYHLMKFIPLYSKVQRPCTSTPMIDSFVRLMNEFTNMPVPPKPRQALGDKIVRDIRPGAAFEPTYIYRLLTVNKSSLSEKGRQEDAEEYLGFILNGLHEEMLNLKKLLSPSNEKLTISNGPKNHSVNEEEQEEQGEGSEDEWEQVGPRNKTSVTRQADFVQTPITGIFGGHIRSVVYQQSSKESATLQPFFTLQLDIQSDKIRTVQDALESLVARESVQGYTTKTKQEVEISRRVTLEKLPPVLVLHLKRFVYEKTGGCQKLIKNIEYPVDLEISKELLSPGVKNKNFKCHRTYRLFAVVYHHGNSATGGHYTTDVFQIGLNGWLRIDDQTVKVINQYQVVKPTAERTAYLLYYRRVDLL
Summary of the method: as §1

[9] = target: T6, USP15 (UniProt Q9Y4E8)
T6 sequence (whole entry): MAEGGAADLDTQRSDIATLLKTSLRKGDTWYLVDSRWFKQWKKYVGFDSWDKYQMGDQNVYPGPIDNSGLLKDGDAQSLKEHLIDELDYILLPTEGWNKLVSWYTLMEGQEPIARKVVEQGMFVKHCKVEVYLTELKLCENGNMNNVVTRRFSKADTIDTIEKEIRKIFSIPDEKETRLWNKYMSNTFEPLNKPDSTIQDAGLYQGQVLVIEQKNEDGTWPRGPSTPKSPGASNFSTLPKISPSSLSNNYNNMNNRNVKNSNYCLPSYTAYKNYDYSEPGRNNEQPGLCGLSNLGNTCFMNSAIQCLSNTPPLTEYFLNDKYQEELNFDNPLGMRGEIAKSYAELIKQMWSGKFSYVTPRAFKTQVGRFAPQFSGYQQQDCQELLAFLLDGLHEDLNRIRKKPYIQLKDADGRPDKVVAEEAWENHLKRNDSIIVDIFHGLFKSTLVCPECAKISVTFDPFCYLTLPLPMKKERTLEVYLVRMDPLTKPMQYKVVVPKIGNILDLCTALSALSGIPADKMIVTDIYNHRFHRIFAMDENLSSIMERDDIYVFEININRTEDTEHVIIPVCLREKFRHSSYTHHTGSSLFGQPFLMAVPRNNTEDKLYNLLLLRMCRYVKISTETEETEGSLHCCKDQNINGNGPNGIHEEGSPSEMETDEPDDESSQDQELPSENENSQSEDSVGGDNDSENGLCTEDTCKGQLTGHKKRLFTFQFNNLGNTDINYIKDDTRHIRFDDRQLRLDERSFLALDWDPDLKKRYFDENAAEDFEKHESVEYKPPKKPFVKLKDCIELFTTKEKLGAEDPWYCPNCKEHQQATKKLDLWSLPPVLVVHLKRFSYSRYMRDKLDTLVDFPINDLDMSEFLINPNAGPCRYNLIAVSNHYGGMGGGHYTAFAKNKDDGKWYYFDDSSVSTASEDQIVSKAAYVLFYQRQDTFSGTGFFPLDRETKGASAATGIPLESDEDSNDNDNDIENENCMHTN
Summary of the method: as §1

[10] = target: USP16 (UniProt Q9Y5T5)
USP16, sequence (Q9Y5T5 whole entry, looked up): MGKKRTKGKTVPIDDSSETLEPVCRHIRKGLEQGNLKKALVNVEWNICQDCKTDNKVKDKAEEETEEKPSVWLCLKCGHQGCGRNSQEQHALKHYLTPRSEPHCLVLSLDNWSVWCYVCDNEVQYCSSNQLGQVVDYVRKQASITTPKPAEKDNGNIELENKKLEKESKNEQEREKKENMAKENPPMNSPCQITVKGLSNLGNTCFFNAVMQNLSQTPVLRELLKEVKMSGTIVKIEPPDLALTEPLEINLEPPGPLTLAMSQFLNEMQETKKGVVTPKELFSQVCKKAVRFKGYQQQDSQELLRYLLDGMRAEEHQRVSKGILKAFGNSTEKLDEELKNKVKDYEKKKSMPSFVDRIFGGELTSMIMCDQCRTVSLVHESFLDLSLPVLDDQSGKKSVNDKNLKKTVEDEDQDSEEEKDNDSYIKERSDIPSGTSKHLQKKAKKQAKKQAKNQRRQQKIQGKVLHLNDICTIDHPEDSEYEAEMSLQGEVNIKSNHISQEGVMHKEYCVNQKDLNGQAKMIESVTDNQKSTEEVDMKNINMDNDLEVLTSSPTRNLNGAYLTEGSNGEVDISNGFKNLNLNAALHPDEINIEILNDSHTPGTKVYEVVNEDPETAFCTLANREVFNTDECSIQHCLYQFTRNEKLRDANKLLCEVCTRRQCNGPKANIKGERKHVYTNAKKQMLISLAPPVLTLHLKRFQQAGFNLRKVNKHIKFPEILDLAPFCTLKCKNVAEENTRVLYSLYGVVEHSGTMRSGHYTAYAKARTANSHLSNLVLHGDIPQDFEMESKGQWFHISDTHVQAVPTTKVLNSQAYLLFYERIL
Summary of the method: as §1

Measured: log2 ratio of Biotin-Ahx-Ub-VS probe labelling

COc1cc(Cl)c(C)cc1NC(=O)CCl
inactive: [1] -0.418 | [2] -0.345 | [3] -0.193 | [4] -0.352 | [6] 0.146 | [7] -0.348 | [8] -0.183 | [9] -0.24 | [10] -0.634
active: [5] -1.57
